Shown are actives, neighbours in structure and some others; about 21% of the full set was active somewhere.
NS1 function inh = inhibitors of influenza NS1 protein function. 270,000 compounds, 0.4% hits. Potency, µM (series often up to 46.1 µM); further: actives are rising curves; nearly all actives have a fitted effect of over 50% in size
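S. cerevisiae expressing influenza A NS1, grown in glucose, washed, then diluted 1:100 into pH 6.0 -URA galactose medium with 23 nl compound. Growth recovery read as OD600; NS1-free strain serves as control.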
SARS PLpro yeast = blocks SARS-CoV papain-like protease in a yeast assay; 330,000 compounds, 0.19% hits; S. cerevisiae expressing SARS-CoV PLpro, growth rescue; Potency, µM (doses to about 32.9 µM), actives largely listed as activators; further: nearly all actives have a fitted effect of over 55% in size
Shiga toxin inh = inhibitors of Shiga toxin in Vero cells; inhibition, % at 38.7 µM; AID 2315; Vero cells, Shiga toxin protein synthesis inhibition reporter; 290,000 compounds, 9.2% hits; in the data active means inhibition mostly above about 28%, no sharp cut-off; inactive means mostly below about 43%
Pf growth 48h = inhibits P. falciparum growth in the first generation, 48 h | AID 504832 | P. falciparum luciferase growth in erythrocytes, 48 h | Potency, µM (titrated, usually from 28.7 µM), actives largely listed as inhibitors | 310,000 compounds, 5.9% hits; active means well fitted inhibition curve with a large enough effect; inconclusive means small, poorly fitted or top-dose-only effect, or another doubt; inactive means no such curve, though single readings can be large or run the other way
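Read-out is firefly luciferase luminescence from an integrated reporter in P. falciparum, so falling signal marks reduced parasite growth. Infected erythrocytes were at 2% hematocrit and 0.1% parasitemia (final) in Albumax-supplemented RPMI 1640.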
Pf growth 96h = inhibits malaria parasite growth, 96 h | P. falciparum luciferase reporter growth, 96 h | Potency, µM (top dose mostly 28.7 µM), most hits filed as inhibitors | 320,000 compounds, 6.9% hits | AID 504834; active means well fitted inhibition curve with a large enough effect; inconclusive means small, poorly fitted or top-dose-only effect, or another doubt; inactive means no such curve, though single readings can be large or run the other way
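Plates of compound plus infected erythrocytes (2% hematocrit, 0.05% parasitemia final) incubate 96 hours, 37 C, 5% CO2. Detection reagent added; reduced luminescence from the parasites' luciferase reporter flags inhibition.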
Cycloheximide cs = counter-screen for Shiga toxin inhibitors: cycloheximide protein synthesis inhibition | cell reporter, cycloheximide protein synthesis inhibition counterscreen | max response, % | 300,000 compounds, 12% hits; in the data active means max response mostly above about 13%, no sharp cut-off; inactive means mostly below about 14%; further: read at 38.3 µM for the half of the compounds with a filed dose
A number is an active result; . = inactive; ? = inconclusive; / = no result shown. Unless noted, the call rests on the fitted dose curve.

SMILES	NS1 function inh	SARS PLpro yeast	Shiga toxin inh	Pf growth 48h	Pf growth 96h	Cycloheximide cs
O=C(COc1ccccc1)N1CCCCCCC1	.	.	.	.	.	.
CC[C@H](C)[C@H](N)C1=N[C@H](C(=O)N[C@@H](CC(C)C)C(=O)N[C@@H](CCC(=O)O)C(=O)N[C@@H](C(=O)N[C@H]2CCCCNC(=O)[C@@H](CC(N)=O)NC(=O)[C@@H](CC(=O)O)NC(=O)[C@@H](Cc3cnc[nH]3)NC(=O)[C@@H](Cc3ccccc3)NC(=O)[C@@H]([C@@H](C)CC)NC(=O)[C@@H](CCCN)NC2=O)[C@@H](C)CC)CS1	/	/	/	.	.	/
Cc1ccc(NC(=O)C2CCN(S(=O)(=O)c3cccs3)CC2)cc1	/	.	.	?	?	.
COc1ccc(C(=O)N/C(=C\c2cn(S(=O)(=O)N(C)C)c3ccccc23)C(=O)NCCCn2ccnc2)cc1	.	.	.	12µM	.	.
COc1cc(CCCN2C(=S)NC[C@@H]2Cc2ccccc2)cc(OC)c1OC	.	.	.	.	.	.
COc1ccc(C2=NN(C(=O)CCC(=O)O)C(c3ccccc3)C2)cc1 (stereo not drawn)	.	.	.	.	?	.
Fc1cccc(CN(C2=NCCN2)c2c(Cl)cccc2Cl)c1	/	/	/	12µM	.	/
COc1ccccc1Cn1c(-c2ccco2)nc2nc3ccccc3nc21	.	/	/	/	/	/
O=C(CCC(=O)N1CCN(c2ccccc2F)CC1)c1ccc(F)cc1	.	.	.	.	.	15
COc1ccccc1-c1c(C)nn2c(N)c(-c3ccccc3)cnc12	.	.	67	.	.	39
O=C(COC(=O)c1c(F)cccc1F)Nc1ccc2c(c1)OCO2	/	.	/	.	.	/
Nc1cccc2c1C(=O)N(C(=O)/C=C/c1cccc(F)c1)C2=O	/	.	140	.	.	34
COc1cc(CC(=O)N(C)CC(=O)Nc2ccc(Cl)c(C(F)(F)F)c2)cc(OC)c1OC	.	.	.	?	?	.
Cc1c(NS(=O)(=O)c2ccc3c(c2)NC(=O)CC(=O)N3)cccc1[N+](=O)[O-]	.	.	.	.	14.7µM	.
CCOc1ccc(N(CC(=O)NCCSCc2ccccc2Cl)S(C)(=O)=O)cc1	.	.	.	.	?	.
COC(=O)[C@@H]1CCCN1C(=O)CCc1nnc(CCC2CCCCC2)o1	.	.	73.7	.	.	33.5
O=C(CCc1nnc2ccc(NCc3ccccc3Cl)nn12)NC1CCCCC1	.	.	.	?	.	.
COc1ccc2nc(NC(=O)c3cc(C)oc3C)sc2c1	.	.	36.0	.	.	18.0
Cc1c2c(nc3nnnn13)CCCC2	.	.	.	.	.	.
CNC(=S)N(Cc1cc2cc(C)ccc2n2nnnc12)CC(C)(C)CN(C)C	.	.	.	?	5.9µM	.
S=C(NCCc1ccccc1)NC1CCCCCC1	.	.	73	.	.	51
O=C(c1ccc(-c2ccccc2)cc1)N1CCN(c2nc3ccccc3o2)CC1	.	.	.	.	?	15.1
COc1ccc(Cl)cc1NC(=O)Nc1cccc([N+](=O)[O-])c1C	.	.	.	?	.	.
C=CCn1c(C)cc(C(=O)CSc2nnc(NCc3ccccc3)s2)c1C	.	.	.	.	?	46.4
COc1ccc(S(=O)(=O)Nc2c(C)n(C)n(-c3ccccc3)c2=O)c(Cl)c1Cl	.	.	/	.	?	.
SMILES	NS1 function inh	SARS PLpro yeast	Shiga toxin inh	Pf growth 48h	Pf growth 96h	Cycloheximide cs
CCCCOc1ccc(/C=C/C(=O)N(CC)CC(=O)Nc2ccc3c(c2)OCCO3)cc1OC	/	.	/	?	?	/
CCN(CC)CCn1c2ccccc2c2nc3ccc([N+](=O)[O-])cc3cc21	.	.	91.7	?	?	27.1
CC[C@H]1OC(=O)[C@H](C)[C@@H](O[C@H]2C[C@@](C)(OC)[C@@H](O)[C@H](C)O2)[C@H](C)[C@@H](O[C@@H]2O[C@H](C)C[C@H](N(C)C)[C@H]2O)[C@](C)(OC)C[C@@H](C)C(=O)[C@H](C)[C@@H](O)[C@]1(C)O	/	.	.	/	/	.
CC(=O)c1ccc(NC(=S)N(C)C2CCN(C)CC2)cc1	.	.	.	.	2.1µM	.
CCCc1cc2c(cc1NC(=O)c1ccc(C)cc1)OCO2	.	.	.	.	.	.
O=C(CN1CCCCCC1)N/N=C/c1ccc(Cl)c(Cl)c1	.	.	.	.	?	28.9
CC/C(=N/Nc1ccccc1C)c1cnnc(SC)n1	.	.	.	4.1µM	2.3µM	.
CCOC(=O)C1CCCN(C(=O)c2cc(Nc3ccc(OC)cc3)nc3ccccc23)C1 (stereo not drawn)	.	/	.	?	?	.
CCOc1ccc(/C=C/c2[nH]c(=O)[nH]c(=O)c2[N+](=O)[O-])cc1	.	.	/	.	.	.
CCN(CC(=O)NCc1ccc(Cl)cc1)C(=O)CN1C(=O)NC(C)(c2ccccc2)C1=O (stereo not drawn)	.	.	.	.	?	.
CC(C(=O)c1ccc(Br)cc1)[n+]1cccc2ccccc21 (stereo not drawn)	.	.	/	?	.	.
CN(C)CCOC(=O)[C@@H](c1ccccc1)C1(O)CCCC1	/	/	/	.	.	/
Cc1ccc(Cn2ccsc2=NC(=O)COC(=O)c2ccc(O)cc2O)cc1	.	.	135	?	?	38
CC(C)(C)NC(=O)NC(=O)COC(=O)c1c(F)cccc1Cl	.	.	109	.	.	36
CCCC(=O)c1ccc(N2CCC(C)CC2)c(F)c1	.	.	60.3	.	.	42.7
Oc1c(C=Nc2ccccc2Cl)[nH]c2ccccc12	.	.	77	?	?	47
O=C(CSc1nc2ccccc2[nH]1)Nc1ccc(N2CCOCC2)cc1	.	.	30	?	?	16
COc1ccc(N2CCN(C(=O)CN3C(=O)NC4(CCCc5ccccc54)C3=O)CC2)cc1 (stereo not drawn)	/	.	/	?	.	/
CC1=C(C)/C(=N\OC(=O)/C=C/c2ccccc2)C=CC1=O	.	.	.	10.4µM	?	.
Cc1ccc(Nc2ccc3nonc3c2[N+](=O)[O-])cc1	/	.	.	.	.	.
O=C(Cn1c(C(=O)NCCCN2CCOCC2)cc2sccc21)c1ccccc1	.	/	.	.	?	.
CCOC(=O)c1cc2c(s1)-c1c(C)cccc1OC2	.	.	168	/	?	51
Cc1cc(NC2CCCC2)n2ncc(-c3ccccc3)c2n1	.	.	.	.	.	23
CCN(CC)c1ccc(/C=C2/C(=O)c3ccc(C(=O)O)cc3C2=O)cc1	.	.	68	.	.	77
O=C(CCN1C(=O)/C(=C\c2cccc(Br)c2)SC1=S)N1CCOCC1	.	.	.	.	?	.
CCCCc1c(O)nc(SCC(=O)NCCc2ccc(OC)c(OC)c2)[nH]c1=O	.	.	.	.	5.9µM	.
S=C(NCCc1ccc(Cl)cc1)Nc1ccc(Cl)cc1Cl	.	.	.	?	.	13
CCOc1cccc(C2C(C(=O)c3ccco3)=C(O)C(=O)N2c2nnc(C)s2)c1 (stereo not drawn)	/	.	/	.	?	/
Clc1ccc(-c2csc(N/N=C/c3cccnc3)n2)c(Cl)c1	.	.	.	10.4µM	4.65µM	.

Bioassay records as filed in PubChem BioAssay.
